# Source: PubChem BioAssay (NCATS)
# Several values for one entry are separate records, joined by “and”; a condition that tells them apart may be missing. Identical values can stand only once. Results filed as inconclusive are left out. Activity calls are given as the source filed them. Unless noted, calls follow the shape of the dose curve; as a rule, active = well fitted curve in the direction sought with a large enough effect in the repeat runs; inconclusive = weak or mixed curves; inactive = no such curve, though single readings can be large; an effect the other way counts as inactive or inconclusive.
# Experiments:
# [1] = molecular target: Cytochrome P450 2D6 (Homo sapiens) (UniProt P10635); assay: Cytochrome P450 family 2 subfamily D member 6 (CYP2D6) small molecule antagonists: luciferase biochemical (cell-free) qHTS assay (AID 1645840); also: nearly all actives have a fitted effect of over 55% in size; also: potency is read from the fitted curve at half-maximal effect; as to activity change, negative = inhibition: % is scaled to controls: 0 for no effect and ±100 for the full control effect
# Chain of Cytochrome P450 2D6 (Homo sapiens) (P10635 whole entry, looked up): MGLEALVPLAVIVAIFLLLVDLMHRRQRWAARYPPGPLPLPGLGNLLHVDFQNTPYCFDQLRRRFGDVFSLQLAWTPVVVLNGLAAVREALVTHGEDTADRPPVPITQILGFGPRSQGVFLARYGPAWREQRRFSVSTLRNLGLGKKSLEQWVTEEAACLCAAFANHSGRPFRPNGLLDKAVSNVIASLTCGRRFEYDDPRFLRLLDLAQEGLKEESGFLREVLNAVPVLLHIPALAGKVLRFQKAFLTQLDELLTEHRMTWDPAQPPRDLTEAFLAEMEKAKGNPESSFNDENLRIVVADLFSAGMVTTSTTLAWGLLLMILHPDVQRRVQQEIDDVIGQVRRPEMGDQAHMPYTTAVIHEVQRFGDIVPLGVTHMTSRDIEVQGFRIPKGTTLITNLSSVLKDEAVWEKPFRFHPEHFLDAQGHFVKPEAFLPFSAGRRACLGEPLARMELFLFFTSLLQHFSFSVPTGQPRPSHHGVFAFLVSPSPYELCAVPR
# Outline: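 P450-Glo luminescent screen: recombinant CYP2D6 enzyme–proluciferin substrate mix preincubated with compound 10 min at room temperature, then NADPH regeneration added for 1 h at room temperature. Detection reagent added for 20 min; luciferin light read as relative luminescence units.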
# [2] = Primary qHTS for inhibitors of nuclear receptor binding SET domain protein 2 (NSD2) in an isogenic RCH-ACV NSD2 p.E1099K mutant (9B) (AID 1645876; active = well fitted curve in the direction sought with a large enough effect; an effect the other way counts as inactive or inconclusive; also: nearly all actives have a fitted effect of over 70% in size; also: potency is read from the fitted curve at half-maximal effect)
# [3] = Primary qHTS for inhibitors of nuclear receptor binding SET domain protein 2 (NSD2) in an RCH-ACV wild type WT cells (2C) (AID 1645877; active = well fitted curve in the direction sought with a large enough effect; an effect the other way counts as inactive or inconclusive; also: nearly all actives have a fitted effect of over 70% in size; also: potency is read from the fitted curve at half-maximal effect)
# [4] = NCATS anti-infectives library activity on the primary C. elegans qHTS viability assay (AID 1745855; calls by dose curve)
# Outline: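 Viability is taken from GFP fluorescence of PE254-GFP-FLuc C. elegans imaged by laser cytometry over 7 days. Ten L1 worms per well grow at 21 °C on TOP10 E. coli capsules with titrated compound; levamisole marks toxicity.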
# [5] = molecular target: Cytochrome P450 2C9 (Homo sapiens) (UniProt P11712); assay: Cytochrome P450 family 2 subfamily C member 9 (CYP2C9) small molecule antagonists: luciferase biochemical (cell-free) qHTS assay (AID 1645842); also: nearly all actives have a fitted effect of over 55% in size; also: potency is read from the fitted curve at half-maximal effect; as to activity change, negative = inhibition: % is scaled to controls: 0 for no effect and ±100 for the full control effect
# Chain of Cytochrome P450 2C9 (Homo sapiens) (P11712 whole entry, looked up): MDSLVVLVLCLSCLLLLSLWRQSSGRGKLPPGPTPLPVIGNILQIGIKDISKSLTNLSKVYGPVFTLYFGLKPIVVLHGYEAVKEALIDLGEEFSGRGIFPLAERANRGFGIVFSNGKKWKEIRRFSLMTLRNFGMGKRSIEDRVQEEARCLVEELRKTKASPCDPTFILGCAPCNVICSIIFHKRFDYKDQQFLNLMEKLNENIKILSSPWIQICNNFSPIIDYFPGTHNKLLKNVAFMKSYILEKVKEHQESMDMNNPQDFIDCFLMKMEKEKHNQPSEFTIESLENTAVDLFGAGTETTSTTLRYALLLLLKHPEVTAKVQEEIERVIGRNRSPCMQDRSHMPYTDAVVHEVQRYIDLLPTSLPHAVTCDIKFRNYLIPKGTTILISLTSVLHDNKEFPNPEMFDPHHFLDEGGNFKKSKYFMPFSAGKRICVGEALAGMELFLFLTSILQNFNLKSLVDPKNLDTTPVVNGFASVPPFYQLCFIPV
# Outline: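 Luminescence, after 20 min with luciferin detection reagent, reflected CYP2C9 turnover during a 1 h NADPH-driven reaction at 37C. Enzyme-substrate mix contained 0.4% bovine serum albumin and was preincubated with compound 10 min at room temperature.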
# [6] = molecular target: Catechol O-methyltransferase (Homo sapiens) (UniProt P21964); assay: Confirmatory Screen for Target Class Profiling of Small Molecule Inhibitors of Methyltransferases (AID 1745852; calls by dose curve; also: potency is read from the fitted curve at half-maximal effect; as to activity change, negative = inhibition: % is scaled to controls: 0 for no effect and ±100 for the full control effect); conditions: MTase-Glo luminescence, SAH detection, recombinant enzyme; measured here: COMT max response; stronger effect = lower value
# Chain of Catechol O-methyltransferase (Homo sapiens) (P21964 whole entry, looked up): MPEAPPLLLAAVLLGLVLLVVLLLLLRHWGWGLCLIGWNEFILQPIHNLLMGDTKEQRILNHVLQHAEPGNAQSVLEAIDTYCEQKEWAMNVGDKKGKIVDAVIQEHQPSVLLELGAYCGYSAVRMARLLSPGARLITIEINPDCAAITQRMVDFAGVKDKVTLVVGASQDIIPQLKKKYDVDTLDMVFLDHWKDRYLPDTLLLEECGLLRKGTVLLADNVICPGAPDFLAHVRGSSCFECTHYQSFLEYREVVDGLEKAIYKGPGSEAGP
# [7] = molecular target: Guanidinoacetate N-methyltransferase (Homo sapiens) (UniProt Q14353); assay: as above; conditions: activity change, negative = inhibition: at 57.3 µM (top of the series) unless noted
# [8] = molecular target: Nicotinamide N-methyltransferase (Homo sapiens) (UniProt P40261); assay: as above; conditions: MTase-Glo luminescence, SAH detection, recombinant enzyme; measured here: NNMT max response; stronger effect = lower value
# Chain of Nicotinamide N-methyltransferase (Homo sapiens) (P40261 whole entry, looked up): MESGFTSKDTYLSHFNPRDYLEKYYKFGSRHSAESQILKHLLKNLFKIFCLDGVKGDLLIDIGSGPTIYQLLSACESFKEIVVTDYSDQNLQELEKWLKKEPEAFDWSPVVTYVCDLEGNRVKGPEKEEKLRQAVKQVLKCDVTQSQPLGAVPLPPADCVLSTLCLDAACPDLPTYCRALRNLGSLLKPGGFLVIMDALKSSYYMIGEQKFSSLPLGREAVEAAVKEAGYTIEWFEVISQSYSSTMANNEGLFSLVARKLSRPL
# [9] = molecular target: Phenylethanolamine N-methyltransferase (Homo sapiens) (UniProt P11086); assay: as above; conditions: MTase-Glo luminescence, SAH detection, recombinant enzyme; measured here: PNMT max response; stronger effect = lower value
# Chain of Phenylethanolamine N-methyltransferase (Homo sapiens) (P11086 whole entry, looked up): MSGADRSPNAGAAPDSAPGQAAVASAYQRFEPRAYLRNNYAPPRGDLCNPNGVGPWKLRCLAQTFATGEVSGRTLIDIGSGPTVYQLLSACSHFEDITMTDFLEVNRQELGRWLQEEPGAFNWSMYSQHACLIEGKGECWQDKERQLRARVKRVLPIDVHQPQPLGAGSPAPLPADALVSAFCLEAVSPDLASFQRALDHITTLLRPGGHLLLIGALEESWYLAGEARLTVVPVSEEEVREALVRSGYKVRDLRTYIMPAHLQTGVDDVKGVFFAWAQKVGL
# [10] = molecular target: Cytochrome P450 3A4 (Homo sapiens) (UniProt P08684); assay: Cytochrome P450 family 3 subfamily A member 4 (CYP3A4) small molecule antagonists: luciferase qHTS assay (AID 1645841); also: nearly all actives have a fitted effect of over 45% in size
# Chain of Cytochrome P450 3A4 (Homo sapiens) (P08684 whole entry, looked up): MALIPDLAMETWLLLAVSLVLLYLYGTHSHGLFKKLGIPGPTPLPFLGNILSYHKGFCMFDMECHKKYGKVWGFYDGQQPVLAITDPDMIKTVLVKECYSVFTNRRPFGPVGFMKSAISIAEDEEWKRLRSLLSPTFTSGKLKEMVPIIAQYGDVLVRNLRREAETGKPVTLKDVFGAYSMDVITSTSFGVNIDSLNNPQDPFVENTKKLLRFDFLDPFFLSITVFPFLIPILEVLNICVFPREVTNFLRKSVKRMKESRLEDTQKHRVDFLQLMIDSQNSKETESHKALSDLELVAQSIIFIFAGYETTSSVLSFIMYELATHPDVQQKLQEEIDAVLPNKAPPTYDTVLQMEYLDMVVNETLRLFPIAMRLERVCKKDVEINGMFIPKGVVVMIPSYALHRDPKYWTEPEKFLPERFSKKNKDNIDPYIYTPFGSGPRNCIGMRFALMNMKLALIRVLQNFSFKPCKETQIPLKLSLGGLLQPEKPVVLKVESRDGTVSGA
# Outline: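 Luminescent CYP3A4 activity readout: compounds plus enzyme-substrate mix 10 min at room temperature, reaction started with NADPH regenerating system for 1 h, stopped with detection reagent, read after 20 min. Ketoconazole served as control.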
# [11] = molecular target: N-terminal Xaa-Pro-Lys N-methyltransferase 1 (Homo sapiens) (UniProt Q9BV86); assay: Confirmatory qHTS for Inhibitors of N-terminal methyltransferase 1 (NTMT1): MTaseGlo Assay (AID 1645874; active = well fitted curve in the direction sought with a large enough effect; an effect the other way counts as inactive or inconclusive;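 also: luminescence from SAH made as NTMT1 methylates SPKRIA peptide using SAM; 0% = DMSO control and -100% = no-enzyme control; nearly all actives have a fitted effect of over 65% in size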)
# Chain of N-terminal Xaa-Pro-Lys N-methyltransferase 1 (Homo sapiens) (Q9BV86 whole entry, looked up): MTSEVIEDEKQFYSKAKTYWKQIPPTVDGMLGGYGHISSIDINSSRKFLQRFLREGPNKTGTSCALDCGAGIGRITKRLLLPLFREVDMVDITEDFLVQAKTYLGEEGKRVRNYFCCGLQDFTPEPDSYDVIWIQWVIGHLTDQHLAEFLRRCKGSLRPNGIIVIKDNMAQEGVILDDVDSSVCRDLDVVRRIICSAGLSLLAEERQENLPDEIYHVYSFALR
# Outline: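 qHTS format: NTMT1 125 nM, SAM 100 uM, peptide SPKRIA 1 uM final; 15 min compound preincubation, 30 min reaction at room temperature. MTase-Glo luminescence.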
smiles,measurement,setting,value
CN(C)C(=O)COC(=O)c1cc(-c2ccc(C3CCNCC3)cc2)c2ccc(-c3ccc(C(F)(F)F)cc3)cc2c1,Potency,[1],10.7 µM (active)
same,Potency,[2],4.59 µM (active)
same,Potency,[3],4.59 µM (active)
Cc1nc(NC(=O)N2CCC[C@H]2C(N)=O)sc1-c1ccnc(C(C)(C)C(F)(F)F)c1,Potency,[1],inactive
same,Potency,[2],1.63 µM (active) and 2.63 µM (active)
same,Potency,[3],1.63 µM (active) and 2.95 µM (active)
CCC[C@H](N[C@H]1CCc2cc(F)cc(F)c2C1)C(=O)Nc1cn(C(C)(C)CNCC(C)(C)C)cn1,Potency,[1],inactive
same,Potency,[2],16.3 µM (active) and 13.2 µM (active)
same,Potency,[3],13.2 µM (active)
same,Potency,[4],inactive
Cc1nc2cc(C(=O)NCc3ccccn3)nn2c(C)c1Cc1cccc(Cl)c1,Potency,[5],1.2 µM (active)
CN1CCN(C2=Nc3ccccc3Nc3ccc(Cl)cc32)CC1,Potency,[5],13.5 µM (active)
c1ccc(-c2cnn3cc(-c4ccc(OCCN5CCOCC5)cc4)cnc23)cc1,Potency,[5],3.38 µM (active)
Cn1c(CO)c(-c2ccccc2)c2cc([N+](=O)[O-])ccc21,Potency,[5],19 µM (active)
Cn1c(SCC(=O)N2CCC[C@H]2C(=O)Nc2ccccc2-c2ccccc2)nc2ccccc21,Potency,[1],16.9 µM (active)
same,Potency,[3],inactive
CC(C)C[C@@H](C(=O)N[C@@H](Cc1ccc(OCc2ccccc2)cc1)C(=O)NC(C)(C)C)N(C)Cc1ccc(C(C)(C)C)cc1,Potency,[1],inactive
same,Potency,[2],inactive
same,Potency,[3],inactive
NC(=O)c1cnc(N[C@@H]2CCCC[C@H]2N)nc1Nc1cccc(-n2nccn2)c1,Potency,[1],19 µM (active)
same,Potency,[2],0.649 µM (active)
same,Potency,[3],0.459 µM (active)
O=C(Nc1cccnn1)N1CCN(c2nccc(-c3ccc(F)c(F)c3)n2)CC1,Potency,[1],inactive
same,Potency,[2],inactive
same,Potency,[3],inactive
COc1ccc2cc(-c3cc(-c4cc(Cl)cc(Cl)c4)nn3C(C)c3ccc(C(=O)NCCC(=O)O)cc3)ccc2c1 (centres undefined),Potency,[5],10.7 µM (active)
CN(C)c1ccnc2sc3c(=O)n(N4CCCCCC4)cnc3c12,Potency,[5],7.56 µM (active)
CCCOc1ccc(S(=O)(=O)N2CCN(CCO)CC2)cc1-c1nc2c(CCC)cn(CC)c2c(=O)[nH]1,Potency,[5],5.35 µM (active)
OC1CCC(Nc2nc(-c3ccccc3)nc3[nH]ccc23)CC1 (centres undefined),Potency,[5],2.68 µM (active)
Cc1cc(C)c2c(c1)C(N(Cc1cc(C(F)(F)F)cc(C(F)(F)F)c1)c1nnn(C)n1)CCCN2CC1CCC(C(=O)O)CC1 (centres undefined),Potency,[5],10.7 µM (active)
CCC(=O)N1CCOc2c(cc(-c3ccc(OC)c(OC)c3)cc2OC[C@H]2CCCN(C)C2)C1,Potency,[1],13.5 µM (active)
same,Potency,[2],8.17 µM (active)
same,Potency,[3],7.28 µM (active)
same,activity,[6],-13.1%
same,"activity change, negative = inhibition",[7],-8.77%
same,activity,[8],-10.5%
same,activity,[9],-9.1%
COc1ccccc1-c1ccc(-c2cn(C(=O)N3CCCCC3Cc3ccccc3)nn2)cc1 (centres undefined),Potency,[1],inactive
same,Potency,[3],inactive
COc1ccc2nc3n[nH]c(C)c3c(NCCOCCO)c2c1,Potency,[1],9.52 µM (active)
same,Potency,[3],3.25 µM (active)
same,activity,[6],-59.3%
same,Potency,[7],27.1 µM (active)
same,activity,[8],-38.5%
same,activity,[9],-54.6%
CNC(=O)COC(=O)N1CCC(CCc2ccc(Cl)cc2)CC1,Potency,[5],21.3 µM (active)
COc1ccccc1OCCN1CC(COc2cccc3[nH]c4ccccc4c23)OCC1=O (centres undefined),Potency,[5],0.849 µM (active)
CC#C[C@@H](CC(=O)O)c1ccc(OCc2cccc(-c3ccc(C(F)(F)F)cc3)c2)cc1,Potency,[1],inactive
same,activity,[6],-11.2%
same,Potency,[7],inactive
same,activity,[8],-23.8%
same,activity,[9],3.83%
COc1ccc(CCN(C)CCCOc2nsc(-c3ccccc3)n2)cc1OC,Potency,[1],1.51 µM (active)
same,activity,[6],-5.88%
same,"activity change, negative = inhibition",[7],-0.0909%
same,activity,[8],-34.1%
same,activity,[9],-10.5%
CCn1c2ccccc2c2cc(Nc3ccnc(NCCCN4CCOCC4)n3)ccc21,Potency,[1],inactive
same,Potency,[2],2.9 µM (active)
same,Potency,[3],8.17 µM (active)
same,activity,[6],-20%
same,"activity change, negative = inhibition",[7],-7.76%
same,activity,[8],-66.6%
same,activity,[9],-29.8%
CCN1CCC[C@@H]1CNC(=O)c1ccc2c(c1)NC(=O)c1cccc(C)c1S2,Potency,[10],inactive
same,Potency,[5],inactive
COc1ccc(CCCN2CCC(COC(c3ccccc3)c3ccccc3)CC2)cc1,Potency,[1],0.0535 µM (active)
same,Potency,[3],16.3 µM (active)
O=C(NCc1ccccc1)c1ccc2c(=O)n(-c3cccc(C(F)(F)F)c3)c(=S)[nH]c2c1,Potency,[10],inactive
same,Potency,[5],10.7 µM (active)
same,Potency,[2],inactive
c1cc(NC2CCNCC2)nc(-c2cnc3ccccn23)c1,Potency,[1],15.1 µM (active)
same,Potency,[2],1.15 µM (active)
same,Potency,[3],1.45 µM (active)
same,activity,[6],-7.29%
same,"activity change, negative = inhibition",[7],-7.64%
same,activity,[8],-8.81%
same,activity,[9],-8.43%
COc1ccc2cc3c(NC(=O)c4ccco4)nn(C)c3nc2c1,Potency,[11],inactive
